The antibiotic and cytotoxicity screens of Wong et al. (2023)
In all, about 39,000 compounds went through this assay and about 3,300 (8.5%) were called active. This is one part of a sample in which actives are shown more often than they occur.

These compounds were tested on HepG2 (assay: cytotoxicity call (relative viability < 0.9)). Settings: 10 µM.
In the case of `N[C@@H](Cc1ccc2nonc2c1)C(=O)O`, the cytotoxicity call is reported as “inactive”.
With `Cc1ccc(S(=O)(=O)N(C)C[C@@H]2OCCCC[C@H](C)Oc3ccc(NS(=O)(=O)c4ccc(Cl)cc4)cc3C(=O)N([C@@H](C)CO)C[C@@H]2C)cc1` the cytotoxicity call was “active”.
With `C[C@@H]1CN([C@@H](C)CO)C(=O)c2cc(NC(=O)NC3CCCCC3)ccc2O[C@@H]1CN(C)Cc1ccc(Oc2ccccc2)cc1` the cytotoxicity call was “active”.
`Cc1noc(C)c1NC(=O)N[C@H]1C=C[C@@H](CC(=O)N2CCN(C)CC2)O[C@@H]1CO` was tested, and the cytotoxicity call was “inactive”.
For `C[C@@H]1O[C@@H](O[C@H]2[C@H](O[C@H]3[C@H](O)[C@@H](O[C@@H]4O[C@H](CO)[C@@H](O[C@@H]5O[C@H](CO)[C@H](O)[C@H]5O)[C@H](O)[C@H]4O)[C@H](O[C@H]4CC[C@]5(C)[C@H]6CC[C@]78OC[C@@]9(CCC(C)(C)C[C@@H]97)[C@H](O)C[C@@]8(C)[C@]6(C)CC[C@H]5C4(C)C)O[C@@H]3C(=O)O)O[C@H](CO)[C@H](O)[C@@H]2O)[C@H](O)[C@H](O)[C@H]1O`, the cytotoxicity call was “inactive”.
With `C[C@@H]1CN([C@H](C)CO)C(=O)Cc2cc(NC(=O)CCCCCC(=O)Nc3ccccc3N)ccc2O[C@H]1CN(C)S(=O)(=O)c1cn(C)cn1` the cytotoxicity call was “inactive”.
With `C[C@@H]1CC[C@@]2(OC1)O[C@H]1C[C@H]3[C@H]4C[C@@H](O)[C@H]5C[C@@H](O[C@@H]6O[C@H](CO)[C@H](O[C@@H]7O[C@H](CO)[C@@H](O)[C@H](O[C@@H]8OC[C@@H](O)[C@H](O)[C@H]8O)[C@H]7O[C@@H]7O[C@H](CO)[C@@H](O[C@@H]8O[C@H](CO)[C@@H](O)[C@H](O)[C@H]8O)[C@H](O)[C@H]7O)[C@H](O)[C@H]6O)CC[C@]5(C)[C@@H]4CC[C@]3(C)[C@H]1[C@@H]2C` the cytotoxicity call was “active”.
With `C[C@@H]1CCCCO[C@@H](CN(C)S(=O)(=O)c2cccs2)[C@@H](C)CN([C@H](C)CO)C(=O)c2cc(NC(=O)Nc3ccc(C(F)(F)F)cc3)ccc2O1` the cytotoxicity call was “inactive”.
For `COC1=C2C[C@H](C)C[C@H](OC)[C@@H](O)[C@H](C)/C=C(\C)[C@H](OC(N)=O)[C@H](OC)/C=C/C=C(\C)C(=O)NC(=CC1=O)C2=O`, the cytotoxicity call was “active”.
In the case of `CC(=O)O[C@@H]1[C@@H]2C[C@@H]([C@H]1OC(C)=O)[C@@H]1C(=O)N(C)C(=O)[C@@H]21`, the cytotoxicity call is reported as “active”.
`C[C@H](CO)N1C[C@H](C)[C@@H](CN(C)Cc2ccc(Cl)c(Cl)c2)OCCCC[C@H](C)Oc2ccc(NC(=O)CCC(F)(F)F)cc2C1=O` was tested, and the cytotoxicity call was “inactive”.
With `CN(C)CCCNC(=O)C[C@@H]1CC[C@H]2[C@@H](COc3ccc(NS(C)(=O)=O)cc3C(=O)N2C)O1` the cytotoxicity call was “inactive”.
With `C[C@@H]1CCCCO[C@H](CN(C)S(=O)(=O)c2cccs2)[C@H](C)CN([C@@H](C)CO)C(=O)c2cc(NS(=O)(=O)c3cn(C)cn3)ccc2O1` the cytotoxicity call was “inactive”.
With `CC1(C)CC[C@]2(C(=O)O[C@H]3O[C@@H](CO)[C@@H](O)[C@@H](O)[C@@H]3O)CC[C@]3(C)C(=CC[C@H]4[C@@]5(C)C[C@@H](O)[C@H](O[C@H]6O[C@H](C(=O)O)[C@@H](O)[C@@H](O)[C@@H]6O)C(C)(C)[C@@H]5CC[C@]43C)[C@@H]2C1` the cytotoxicity call was “inactive”.
With `O=C(c1cccc2ccccc12)N(C1CCCC1)C1CCCC1` the cytotoxicity call was “inactive”.
For `Cc1ccc(S(=O)(=O)Nc2ccc3c(c2)CC(=O)N([C@@H](C)CO)C[C@@H](C)[C@H](CN(C)S(C)(=O)=O)O3)cc1`, the cytotoxicity call was “inactive”.
`Cn1nnnc1NCc1ccccc1` was tested, and the cytotoxicity call was “inactive”.
With `C[C@@H]1CN([C@H](C)CO)C(=O)Cc2cc(NS(C)(=O)=O)ccc2O[C@@H]1CN(C)C(=O)Nc1ccc2c(c1)OCO2` the cytotoxicity call was “inactive”.
In the case of `CC(=O)N[C@H]1[C@H](O[C@H]2CC[C@]3(C)[C@H]4CC=C5[C@@H]6CC(C)(C)CC[C@]6(C(=O)O[C@H]6OC[C@@H](O)[C@@H](O)[C@@H]6O)[C@@H](O)C[C@@]5(C)[C@]4(C)CC[C@H]3C2(C)C)O[C@H](CO[C@H]2OC[C@@H](O)[C@@H](O[C@H]3OC[C@@H](O)[C@@H](O)[C@@H]3O)[C@@H]2O)[C@@H](O[C@@H]2O[C@@H](C)[C@H](O)[C@@H](O)[C@H]2O[C@@H]2O[C@@H](C)[C@H](O)[C@@H](O)[C@H]2O)[C@@H]1O`, the cytotoxicity call is reported as “active”.
`Cn1ccc(C(=O)N2CC[C@@H]3OCCN(S(C)(=O)=O)[C@@H]3C2)n1` was tested, and the cytotoxicity call was “inactive”.
With `C[C@H](CO)N1C[C@H](C)[C@H](CN(C)S(=O)(=O)c2ccccc2)Oc2c(NC(=O)c3ccncc3)cccc2C1=O` the cytotoxicity call was “inactive”.
For `CCCNC(=O)N1C[C@H](O)COC[C@H]2O[C@@H](CC(=O)NCCCN3CCOCC3)CC[C@@H]21`, the cytotoxicity call was “inactive”.
`CCNc1nc(NCC)nc(OCC#N)n1` was tested, and the cytotoxicity call was “inactive”.
In the case of `CN[C@H]1[C@@H](O[C@H]2[C@@H](O[C@H]3[C@@H](O)[C@@H](O)[C@@H](NC(=N)N)[C@@H](O)[C@@H]3NC(=N)N)O[C@@H](C)[C@@]2(O)C=O)O[C@@H](CO)[C@@H](O)[C@@H]1O.CN[C@H]1[C@@H](O[C@H]2[C@@H](O[C@H]3[C@@H](O)[C@@H](O)[C@@H](NC(=N)N)[C@@H](O)[C@@H]3NC(=N)N)O[C@@H](C)[C@@]2(O)C=O)O[C@@H](CO)[C@@H](O)[C@@H]1O.O=S(=O)(O)O.O=S(=O)(O)O.O=S(=O)(O)O`, the cytotoxicity call is reported as “inactive”.
